Source: PubChem BioAssay (Tox21)
Results filed as inconclusive are left out. The source made the active and inactive calls. Unless noted, calls follow the shape of the dose curve; as a rule, active = well fitted curve in the direction sought with a large enough effect in the repeat runs; inconclusive = weak or mixed curves; inactive = no such curve, though single readings can be large; an effect the other way counts as inactive or inconclusive.

Key:
[1] = A CellTox Green Cytotoxicity Assay to monitor cytotoxicity in HepG2 cells - 0 hour (AID 1224882); also: nearly all actives have a fitted effect of over 35% in size
In short: (§1)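 HepG2 cells, 600/well, preincubated 5 h with CellTox Green dye, then exposed to Tox21 compounds in DMSO at 37 C for up to 40 h. Dead-cell DNA fluorescence read at the indicated time point.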

[2] = A CellTox Green Cytotoxicity Assay to monitor cytotoxicity in HepG2 cells - 32 hour (AID 1224883); also: nearly all actives have a fitted effect of over 50% in size
In short: as §1

[3] = A CellTox Green Cytotoxicity Assay to monitor cytotoxicity in HEK293 cells - 8 hour (AID 1224884); also: nearly all actives have a fitted effect of over 35% in size
In short: (§2)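 HEK293 cells, 600/well, were preincubated 5 hours and then exposed to compounds at 37 C for up to 40 hours. A cell-impermeant cyanine dye staining dead-cell DNA was read by fluorescence at 0, 8, 16, 24, 32 and 40 h time points.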

[4] = qHTS RealTime-Glo MT Cell Viability Assay in HepG2 cells - 16 hour (AID 1224885); also: nearly all actives have a fitted effect of over 50% in size
In short: (§3)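 Tox21 10K library screened in qHTS format on HepG2 cells carrying RealTime-Glo reagents. Compounds were added after a 5 h preincubation, and the luminescent signal from continuous culture was measured repeatedly during 40 h treatment.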

[5] = qHTS RealTime-Glo MT Cell Viability Assay in HEK293 cells - 24 hour (AID 1224886); also: nearly all actives have a fitted effect of over 50% in size; also: potency is read from the fitted curve at half-maximal effect; as to activity change, negative = cytotoxicity: top concentration of the series differs between compounds
In short: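 Luminescence generated by NanoLuc from substrate produced by living HEK293 cells served as the viability signal. Each value reflects the reading at its stated time point during continuous 40 h compound exposure at 37 C.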

[6] = qHTS RealTime-Glo MT Cell Viability Assay in HEK293 cells - 8 hour (AID 1224887); also: nearly all actives have a fitted effect of over 50% in size; also: potency is read from the fitted curve at half-maximal effect; as to activity change, negative = cytotoxicity: top concentration of the series differs between compounds
In short: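 600 cells/well were plated with the nonlytic NanoLuc/prosubstrate reagent, pre-incubated 5 h, then given 23 nL of compound in DMSO. Incubation at 37 C for 40 h, with luminescence from viable-cell-reduced substrate read repeatedly from 0 h.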

[7] = A CellTox Green Cytotoxicity Assay to monitor cytotoxicity in HEK293 cells - 16 hour (AID 1224888); also: nearly all actives have a fitted effect of over 35% in size
In short: as §2

[8] = qHTS RealTime-Glo MT Cell Viability Assay in HepG2 cells - 0 hour (AID 1224889); also: nearly all actives have a fitted effect of over 50% in size
In short: as §3

[9] = A CellTox Green Cytotoxicity Assay to monitor cytotoxicity in HepG2 cells - 8 hour (AID 1224890); also: nearly all actives have a fitted effect of over 45% in size
In short: as §1

[10] = qHTS assay to identify small molecule antagonists of the estrogen receptor alpha (ER-alpha) signaling pathway using the BG1 cell line in the presence of 0.1 nM 17-beta-estradiol - cell viability counter screen (AID 1259241); also: nearly all actives have a fitted effect of over 40% in size
In short: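 Following 5 days in phenol red-free medium with charcoal-stripped serum, VM7Luc4E2 cells received test compounds alongside 0.1 nM 17beta-estradiol (final) at 37C for 22 hr. Live cells were then quantified via protease-substrate fluorescence.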

[11] = qHTS assay to identify small molecule antagonists of the androgen receptor (AR) signaling pathway using the MDA cell line in the presence of 0.5 nM R1881 - cell viability counter screen (AID 1259242); also: nearly all actives have a fitted effect of over 45% in size
In short: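 MDA-kb2 cells (MMTV-luciferase, AR/GR responsive) were treated with compounds plus 0.5 nM R1881 (final) for 16 hr at 37C, 0% CO2. Viability was then read in the same wells as live-cell protease fluorescence (CellTiter-Fluor, 30 min).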

[12] = target: Estrogen receptor (Homo sapiens) (UniProt P03372); assay: qHTS assay to identify small molecule antagonists of the estrogen receptor alpha (ER-alpha) signaling pathway using the BG1 cell line in the presence of 0.1 nM 17-beta-estradiol (AID 1259244); also: nearly all actives have a fitted effect of over 50% in size
Chain of Estrogen receptor (Homo sapiens) (P03372 whole entry, looked up): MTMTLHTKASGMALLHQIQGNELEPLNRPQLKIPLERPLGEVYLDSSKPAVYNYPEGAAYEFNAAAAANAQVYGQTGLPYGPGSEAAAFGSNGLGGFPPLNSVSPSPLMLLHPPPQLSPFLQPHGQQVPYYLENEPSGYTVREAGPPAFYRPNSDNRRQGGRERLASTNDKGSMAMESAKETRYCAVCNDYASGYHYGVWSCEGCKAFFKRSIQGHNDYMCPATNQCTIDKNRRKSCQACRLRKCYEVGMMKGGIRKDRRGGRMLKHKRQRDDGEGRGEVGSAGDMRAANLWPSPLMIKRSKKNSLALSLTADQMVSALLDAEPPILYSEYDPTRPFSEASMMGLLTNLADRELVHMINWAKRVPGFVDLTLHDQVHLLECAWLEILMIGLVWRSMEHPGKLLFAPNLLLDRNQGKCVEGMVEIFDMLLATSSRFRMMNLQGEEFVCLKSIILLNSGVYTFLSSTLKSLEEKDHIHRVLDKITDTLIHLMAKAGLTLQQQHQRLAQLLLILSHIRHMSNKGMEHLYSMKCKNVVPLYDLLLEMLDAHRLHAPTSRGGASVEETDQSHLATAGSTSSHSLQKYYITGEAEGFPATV
In short: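 VM7Luc4E2 cells (endogenous full-length ER-alpha, 4×ERE-luciferase), kept 5 days in phenol red-free, charcoal-stripped FBS medium; 4,000 cells/well. Compounds added with 0.1 nM (final) 17beta-estradiol, 22 hr at 37C; luminescence read with ONE-Glo after 30 min.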

[13] = qHTS assay to identify small molecule phospholipidosis (PLD) inducers (AID 1259344; active = well fitted curve in the direction sought with a large enough effect; an effect the other way counts as inactive or inconclusive)
In short: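 Fluorescent phospholipid staining (LipidTOX Red) measured by automated microscopy in fixed HepG2 cells after 24 h treatment; nuclei counterstained with Hoechst 33342; amiodarone as reference inducer.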

[14] = qHTS assay to identify small molecule HDAC inhibitors (AID 1259364); also: top concentration of the series differs between compounds; nearly all actives have a fitted effect of over 45% in size
In short: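 Wild-type HCT-116 cells, plated overnight at 37 C, exposed to compounds 2 hr at 37 C; luminogenic HDAC-Glo substrate then added 30 min at room temperature. Luminescence reports relative endogenous class I/II HDAC activity.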

[15] = qHTS assay to identify small molecule HDAC inhibitors - cell viability counter screen (AID 1259365)
In short: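 HCT-116 wild-type, overnight attachment; 2hr drug exposure, 37C; CellTiter-Glo luminescent ATP readout after 30min RT.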

[16] = qHTS assay to identify small molecule agonists of the sonic hedgehog signaling (Shh) pathway - cell viability counter screen (AID 1259366); also: nearly all actives have a fitted effect of over 50% in size
In short: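 Compounds in DMSO were pin-transferred onto 3T3 Gli1-Luc cells that had settled 4hr; plates then stood 24hr at 37C and 5% CO2. One hour before the end, CellTiter-Fluor was added and fluorescence recorded.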

[17] = qHTS assay to identify small molecule antagonists of the sonic hedgehog signaling (Shh) pathway - cell viability counter screen (AID 1259367); also: nearly all actives have a fitted effect of over 55% in size
In short: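 Using CellTiter-Fluor, viability of Gli1-Luc reporter 3T3 cells is read by fluorescence in the wells used for the Shh luciferase assay. Treatment lasts 23 hr with conditioned medium, then reagent 1 hr at 37C.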

[18] = qHTS assay to identify small molecule agonists of the sonic hedgehog signaling (Shh) pathway (AID 1259368; calls by dose curve;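 also: NIH/3T3-derived 3T3Gli1-Luc cells carrying a stable Gli1-driven firefly luciferase reporter; series mostly up to about 92 µM; nearly all actives have a fitted effect of over 15% in size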)
In short: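 NIH/3T3-derived 3T3Gli1-Luc cells with stably integrated Gli1-driven firefly luciferase, 2,000 cells/well, compounds added after 4 hr. Incubated 24 hr at 37C, 5% CO2; luminescence read after 30 min with luciferase reagent at room temperature.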

[19] = qHTS assay to identify small molecule antagonists of the sonic hedgehog signaling (Shh) pathway (AID 1259369; calls by dose curve; also: nearly all actives have a fitted effect of over 45% in size)
In short: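 NIH/3T3-derived Gli1-Luc reporter cells plated 4 h, dosed with compound, then stimulated with conditioned medium for 24 h at 37 C. Firefly luciferase luminescence read after 30 min with detection reagent at room temperature.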

[20] = target: Androgen receptor (Homo sapiens) (UniProt P10275); assay: qHTS assay to identify small molecule antagonists of the androgen receptor (AR) signaling pathway using the MDA cell line in the presence of 0.5 nM R1881 (AID 1259243); also: nearly all actives have a fitted effect of over 50% in size
Chain of Androgen receptor (Homo sapiens) (P10275 whole entry, looked up): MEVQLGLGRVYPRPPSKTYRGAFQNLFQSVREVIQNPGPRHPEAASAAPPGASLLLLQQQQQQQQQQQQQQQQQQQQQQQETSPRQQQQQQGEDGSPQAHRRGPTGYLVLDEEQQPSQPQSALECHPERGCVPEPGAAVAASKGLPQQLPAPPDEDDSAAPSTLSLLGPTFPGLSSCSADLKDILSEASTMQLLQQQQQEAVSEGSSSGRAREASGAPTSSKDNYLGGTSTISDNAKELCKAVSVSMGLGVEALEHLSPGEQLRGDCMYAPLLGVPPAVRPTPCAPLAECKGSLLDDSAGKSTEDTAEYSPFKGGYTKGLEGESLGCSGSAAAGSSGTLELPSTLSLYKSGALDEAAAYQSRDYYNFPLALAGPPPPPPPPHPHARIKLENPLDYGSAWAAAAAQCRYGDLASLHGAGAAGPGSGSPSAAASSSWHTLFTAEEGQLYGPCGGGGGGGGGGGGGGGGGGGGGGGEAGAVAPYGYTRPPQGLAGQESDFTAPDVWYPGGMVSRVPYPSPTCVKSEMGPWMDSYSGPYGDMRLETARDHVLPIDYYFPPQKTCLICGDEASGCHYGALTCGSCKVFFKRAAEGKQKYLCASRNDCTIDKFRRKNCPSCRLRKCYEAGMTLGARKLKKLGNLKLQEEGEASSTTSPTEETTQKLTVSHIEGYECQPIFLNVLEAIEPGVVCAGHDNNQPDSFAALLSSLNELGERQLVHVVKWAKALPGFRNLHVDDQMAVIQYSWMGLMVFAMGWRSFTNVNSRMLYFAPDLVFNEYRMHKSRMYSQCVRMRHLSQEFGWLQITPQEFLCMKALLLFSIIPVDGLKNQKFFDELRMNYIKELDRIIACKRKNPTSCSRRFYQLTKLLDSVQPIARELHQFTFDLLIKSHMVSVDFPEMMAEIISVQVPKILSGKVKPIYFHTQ
In short: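 MDA-kb2 cells (MMTV-luciferase, responsive to AR and GR) at 3,000/well, rested 5 h at 37C, 0% CO2, then given compounds plus 0.5 nM R1881 (final) for 16 hr. Luciferase read with ONE-Glo after 30 min at room temperature.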
% is scaled to controls: 0 for no effect and ±100 for the full control effect.

O=C1N(c2ccccc2)c2ccccc2C1(Cc1ccncc1)Cc1ccncc1
inactive: Potency [1] | Potency [2] | Potency [3] | outcome [4] | Potency [5] | Potency [6] | Potency [7] | Potency [8] | Potency [9] | Potency [10] | outcome [11] | Potency [12] | outcome [13] | Potency [14] | outcome [15] | Potency [16] | Potency [17] | Potency [18] | Potency [19]

O=C(C(Cl)Cl)N1CCOC12CCCCC2
inactive: Potency [1] | Potency [2] | Potency [3] | outcome [4] | Potency [5] | Potency [6] | Potency [7] | Potency [8] | Potency [9] | Potency [10] | outcome [11] | Potency [12] | Potency [14] | outcome [15] | Potency [16] | Potency [17] | Potency [18] | Potency [19]

OCCN(CCO)CCN(CCO)CCO
inactive: Potency [1] | Potency [2] | Potency [3] | outcome [4] | Potency [5] | Potency [6] | Potency [7] | Potency [8] | Potency [9] | Potency [10] | outcome [11] | Potency [20] | Potency [12] | Potency [14] | outcome [15] | Potency [16] | Potency [17] | Potency [18] | Potency [19]

C=O
inactive: Potency [1] | Potency [2] | Potency [3] | outcome [4] | Potency [5] | Potency [6] | Potency [7] | Potency [8] | Potency [9] | Potency [10] | outcome [11] | outcome [13] | Potency [14] | outcome [15] | Potency [16] | Potency [17] | Potency [18] | Potency [19]

NC1=NCC2c3ccccc3Cc3ccccc3N12 (stereo not drawn)
inactive: Potency [1] | Potency [2] | Potency [3] | outcome [4] | Potency [5] | Potency [6] | Potency [7] | Potency [8] | Potency [9] | Potency [10] | outcome [11] | outcome [13] | Potency [14] | outcome [15] | Potency [16] | Potency [17] | Potency [18]

NNS(=O)(=O)c1ccc(Oc2ccc(S(=O)(=O)NN)cc2)cc1
inactive: Potency [1] | Potency [2] | Potency [3] | outcome [4] | Potency [5] | Potency [6] | Potency [7] | Potency [8] | Potency [9] | Potency [10] | outcome [11] | Potency [12] | Potency [14] | outcome [15] | Potency [16] | Potency [17] | Potency [18] | Potency [19]

CCN[C@H]1CN(CCCOC)S(=O)(=O)c2sc(S(N)(=O)=O)cc21
inactive: Potency [1] | Potency [2] | Potency [3] | outcome [4] | Potency [5] | Potency [6] | Potency [7] | Potency [8] | Potency [9] | Potency [10] | outcome [11] | Potency [12] | outcome [13] | Potency [14] | outcome [15] | Potency [16] | Potency [17] | Potency [19]

CN(C)CC[C@@H](c1ccc(Cl)cc1)c1ccccn1
inactive: Potency [1] | Potency [2] | Potency [3] | outcome [4] | Potency [5] | Potency [6] | Potency [7] | Potency [8] | Potency [9] | Potency [10] | outcome [11] | PLD induction [13] 19.5% [at 1.53 µM] | Potency [14] | outcome [15] | Potency [16] | Potency [17] | Potency [18]

COc1cc(N)c(Cl)cc1C(=O)NC1CCN(Cc2ccccc2)CC1
inactive: Potency [1] | Potency [2] | Potency [3] | outcome [4] | Potency [7] | Potency [8] | Potency [9] | Potency [10] | outcome [11] | Potency [12] | outcome [13] | Potency [14] | outcome [15] | Potency [16] | Potency [17] | Potency [18]
active: Potency [5] 19 µM | Potency [6] 21.3 µM

CCc1cc(Cl)c(OC)c(C(=O)NC[C@@H]2CCCN2CC)c1O
inactive: Potency [1] | Potency [2] | Potency [3] | outcome [4] | Potency [5] | Potency [6] | Potency [7] | Potency [8] | Potency [9] | Potency [10] | outcome [11] | Potency [12] | Potency [14] | outcome [15] | Potency [16] | Potency [17] | Potency [18]

CCCOCCC
inactive: Potency [1] | Potency [2] | Potency [3] | outcome [4] | Potency [5] | Potency [6] | Potency [7] | Potency [8] | Potency [9] | Potency [10] | outcome [11] | Potency [12] | Potency [14] | outcome [15] | Potency [16] | Potency [17] | Potency [18] | Potency [19]

C[C@@H]1CN(c2c(F)c(N)c3c(=O)c(C(=O)O)cn(C4CC4)c3c2F)C[C@H](C)N1
inactive: cytotoxicity [1] 5.9% [at 15.8 µM] | cytotoxicity increase [2] -7.06% [at 15.8 µM] | cytotoxicity increase [3] -0.635% [at 15.8 µM] | activity change, negative = cytotoxic [4] 0.182% [at 15.8 µM] | activity change, negative = cytotoxicity [5] 4.31% [at 15.8 µM] | activity change, negative = cytotoxicity [6] 0.0014% [at 15.8 µM] | activity change [7] -0.126% [at 15.8 µM, active compounds read high] | activity change, negative = cytotoxicity [8] 5.84% [at 15.8 µM] | cytotoxicity increase [9] 0.794% [at 15.8 µM] | activity change, negative = cytotoxicity [10] 1.55% [at 19 µM] | viability change, negative = cytotoxic [11] 0.0147% [at 19 µM] | activity change, negative = inhibition [12] -0.515% [at 19 µM] | outcome [13] | activity change, negative = inhibition [14] -1.07% [at 19 µM] | activity change, negative = cytotoxicity [15] 4.84% [at 19 µM] | viability change, negative = cytotoxic [16] 1.22% [at 19 µM] | viability change, negative = cytotoxic [17] 0.364% [at 19 µM] | activity change [18] -0.971% [at 18.9 µM, active compounds read high] | activity change, negative = inhibition [19] 23.6% [at 19 µM]

Cc1c(C(=O)NCCO)[n+](=O)c2ccccc2n1[O-]
inactive: Potency [1] | Potency [2] | Potency [3] | outcome [4] | Potency [5] | Potency [6] | Potency [7] | Potency [8] | Potency [9] | Potency [10] | outcome [11] | Potency [20] | outcome [13] | Potency [14] | outcome [15] | Potency [16] | Potency [17] | Potency [18] | Potency [19]

NC(=O)NS(=O)(=O)c1ccc(Cl)cc1
inactive: Potency [1] | Potency [2] | Potency [3] | outcome [4] | Potency [5] | Potency [6] | Potency [7] | Potency [8] | Potency [9] | Potency [10] | outcome [11] | Potency [20] | Potency [14] | outcome [15] | Potency [16] | Potency [17] | Potency [18] | Potency [19]
